# This is a sample that favours compounds with a hit; in the whole collection about 1% have one here.
# PTAP TSG101 blk: blocks PTAP/TSG101 interaction to inhibit HIV-1 budding | Q99816 | Fluorescence polarization, FITC-PTAP peptide / Tsg101 binding | Potency, µM (highest dose often 115 µM), without a hit: top-dose activity change, negative = inhibition, actives largely listed as inhibitors | 340,000 tested, under 10 active | AID 493005; active = well fitted inhibition curve with a large enough effect in the main read-out, with a control signal flat, not every such curve was filed as active; inconclusive = small, poorly fitted or top-dose-only effect, or effect the other way, or a change in a side signal; inactive = no such curve, though single readings can be large or run the other way; note: potency is the fitted concentration of half-maximal effect; % of control where 0% means no effect
#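 Tsg101 binding domain (10 uM final) was mixed with compound and a FITC-labeled PTAP peptide (50 nM final) in HEPES pH 7.5 buffer with NaCl, Tween 20, EDTA and TCEP; fluorescence polarization was read after 20 min at r.t.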
# TRPML1 blocker: human mucolipin-1 channel inhibition. hit rate 0.02% among 390,000. Q9GZU1. AID 624415. activity change, negative = inhibition, % (test concentration not listed). TRPML1-inducible cells, Ca2+ dye fluorescence, FDSS; active compounds read low; inhibition of EC80 agonist-evoked calcium signal; in the data active = activity change below about -50%; inconclusive = between about -30% and that limit;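 note: stimulus is agonist 54-4 at its EC80 concentration; % is set by controls: 0 for no effect and ±100 for the full control effect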
# Target sequence (Q9GZU1 whole entry, looked up): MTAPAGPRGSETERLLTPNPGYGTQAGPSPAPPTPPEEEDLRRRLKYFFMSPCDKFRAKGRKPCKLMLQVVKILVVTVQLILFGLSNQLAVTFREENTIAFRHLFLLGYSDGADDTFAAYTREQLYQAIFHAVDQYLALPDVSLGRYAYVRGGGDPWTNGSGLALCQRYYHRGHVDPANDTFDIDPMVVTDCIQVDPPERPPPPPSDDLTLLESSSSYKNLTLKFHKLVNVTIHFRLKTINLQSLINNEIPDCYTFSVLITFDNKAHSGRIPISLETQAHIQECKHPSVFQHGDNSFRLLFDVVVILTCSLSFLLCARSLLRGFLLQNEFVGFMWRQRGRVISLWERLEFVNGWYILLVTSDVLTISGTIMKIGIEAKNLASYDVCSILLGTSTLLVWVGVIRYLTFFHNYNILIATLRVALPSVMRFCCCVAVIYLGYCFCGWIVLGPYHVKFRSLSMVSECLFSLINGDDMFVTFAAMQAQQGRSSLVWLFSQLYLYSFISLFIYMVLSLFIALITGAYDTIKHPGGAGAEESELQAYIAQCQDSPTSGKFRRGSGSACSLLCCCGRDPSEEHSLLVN
#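 TRPML1-DL cells, Tet-induced overnight (~16 h, 37 °C) at 1,500 cells/well, were loaded with Ca8 no-wash dye plus quencher for 45-90 min at room temperature. Compounds were pinned during FDSS kinetic reading; agonist 54-4 at EC80 (4 uM final) then added.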
# KCNH2 WT inh: inhibitors of human wildtype KCNH2 potassium channel; Q12809; U2OS, BacMam KCNH2, thallium flux FluxOr; active compounds read low; activity change, % at 1.84 µM; hit rate 0.37% among 340,000;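 active = maximum activity change below -70%; inconclusive = maximum activity change between -70% and -50%; inactive = maximum activity change above -50%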; note: % is set by controls: 0 for no effect and ±100 for the full control effect
#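 U2OS cells were transduced with wild-type KCNH2 virus (2.03 x 10^8 / mL) for 4 h at room temperature, then cultured overnight at 37 C. Thallium flux was read with FluxOr dye. Rate constants were normalized to DMSO controls.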
# TRPML1 agonist: human mucolipin-1 channel agonism | Q9GZU1 | TRPML1-expressing cells, Ca2+ dye fluorescence, FDSS | activation, % (concentration not given with the values) | hit rate 0.12% among 410,000; in the data active = activation above about 50%; inconclusive = mostly about 30% to 49%; note: 0% is about no effect
#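 Calcium fluorescence on an FDSS kinetic reader gave the read-out. Tet-induced TRPML1-DL cells were plated overnight, dye-loaded (Ca8 with quencher, 45-90 min, room temperature, dark), then read 110 s after compound addition, and again 110 s after 4uM final 54-4 (EC80).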
# Glioma ERSR ind: induces the endoplasmic reticulum stress response in human glioma cells; U87-MG GRP78 promoter luciferase reporter, 16 h; Potency, µM, inactives show at the top dose activation, actives largely listed as activators; hit rate 0.02% among 420,000; active = well fitted activation curve with a large enough effect; inconclusive = small, poorly fitted or top-dose-only effect; inactive = no such curve, though single readings can be large or run the other way; note: potency is the fitted concentration of half-maximal effect; series mostly up to about 76 µM; % of control where 0% means no effect; nearly all actives have a fitted effect of over 35% in size
#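 ERSR induction read as luciferase luminescence (Bright-Glo, 10 min at room temperature) in stably transfected human U87-MG glioma cells exposed to compounds for 16 h, using GRP78 as sensor.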
# KCNH2 3.1 block: KCNH2 3.1 (human) potassium channel inhibition. U2OS KCNH2 3.1, thallium flux FluxOr; active compounds read low. activity change, % (tested at about 1.8 µM). hit rate 0.95% among 340,000. AID 720553;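 active = maximum activity change below -70%; inconclusive = maximum activity change from -70% to -50%; inactive = maximum activity change above -50%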;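 note: thallium influx rate constant from kinetic fluorescence after stimulation buffer; % is set by controls: 0 for no effect and ±100 for the full control effect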
#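 Virally transduced U2OS (3.1 isoform, 4 h infection in dark at RT) → overnight 37 C → FluxOr + Red40 in HBSS/HEPES, 45 min → stimulation buffer, 2 min kinetic read → rate constant vs DMSO controls.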
# * hit, by the source's call; ? = inconclusive; / = no result shown; ! = not active in a repeat.
SMILES,PTAP TSG101 blk,TRPML1 blocker,KCNH2 WT inh,TRPML1 agonist,Glioma ERSR ind,KCNH2 3.1 block
O=C(NCC1Cc2cccc(-c3ccccn3)c2O1)c1cnn2cccnc12 (stereo not drawn),/,/,/,/,-3%,/
Cc1noc(C)c1CC(=O)NCC1Cc2cc(-c3cccc(OC(F)(F)F)c3)ccc2O1 (stereo not drawn),/,/,/,/,-2%,/
COc1ccccc1Nc1nc(N)nc(CN2CCN(Cc3ccccc3)CC2)n1,-13%,-10,-21,-1,-3%,-77*
CC1CCN(S(=O)(=O)c2ccc(C(=O)NC3CCS(=O)(=O)C3)cc2)CC1 (stereo not drawn),0%,15,-3,0,-4%,-79*
O=C(c1cccc(F)c1)N(Cc1cc2cc3c(cc2nc1N1CCOCC1)CCC3)CC1CCCO1 (stereo not drawn),/,/,/,/,-6%,/
COCCOCC(=O)Nc1ccc(S(=O)(=O)Nc2cc(C)nc(C)n2)cc1,1%,-1,-108*,0,-1%,12
COc1cc2ccccc2nn1,-6%,29,-13,1,-4%,9
O=C(c1ccc(-c2ccc([N+](=O)[O-])cc2)o1)N1CCCCC1,5%,18,5,0,0%,6
CC(C)Nc1ccc(Nc2ccnc3cc4ccccc4cc23)cc1,-4%,19,4,0,-13%,-91*
Cc1ccc(NC(=O)c2ncn(CCCN(CCCn3cnc(C(=O)Nc4ccc(C)c(C)c4)n3)Cc3ccc4[nH]ccc4c3)n2)cc1C,-1%,19,-91*,0,1%,-77*
C=CCn1c2[n+](c3ccccc3c1=O)CCCCC2,-2%,21,12,2,-4%,-113*
O=C(Nc1ccccc1NC(=O)c1ccco1)c1ccco1,-9%,5,-1,0,-1%,/
CC(C)CC1=NN2C(=N)/C(=C\c3coc4ccccc4c3=O)C(=O)N=C2S1,?,-19,-3,69*,-1%,-8
COc1ccccc1C(=O)Nc1ccnn1C1CCN(CCC(C)c2ccc(C)o2)CC1 (stereo not drawn),-4%,-2,-104*,0,1%,-98*
COc1ccc(CN(C)CC(O)COC(c2ccc(OC)cc2)c2ccc(OC)cc2)cc1 (stereo not drawn),-5%,8,?,2,-2%,-113*
CC(C)C(NS(C)(=O)=O)c1nnc2n1CCN(Cc1ccc3cccnc3c1)CC2 (stereo not drawn),/,/,/,/,-5%,/
O=C(CCc1nnc2ccc(NCc3ccccc3Cl)nn12)NC1CCCC1,2%,-11,-1,0,-5%,7
Cc1ccc(C(=O)CSc2nc(N)cc(=O)[nH]2)cc1,-5%,2,-10,0,-9%,1
COc1ccccc1-c1ccc(/C=C2\C=CC(=O)O2)o1,?,-17,-7,84*,18%,-25
Cc1cccc(-c2nc(CN3CCCC(C(=O)NC4CCCC4)C3)c(C)o2)c1 (stereo not drawn),-3%,24,38,1,-4%,-82*
CCCCN1C(=O)C(CC(=O)NCc2cccs2)CC(C(=O)N(C)C)=C1C (stereo not drawn),/,-53*,-3,0,-4%,-17
OCC1(CCOc2ccccc2)CCN(Cc2cccn2-c2ncccn2)CC1,-4%,-10,-16,0,-4%,-93*
Cn1nccc1NC(=O)Nc1ccccc1,1%,11,-7,2,2%,0
CCOC(=O)c1c(C)[nH]c(C)c1S(=O)(=O)N(C)Cc1ccco1,-1%,8,2,0,1%,17
COc1cc(=O)n2c(c1C(=O)NCc1ccco1)CCN(Cc1ccc(F)cc1Cl)CC2,/,/,/,/,-4%,/
SMILES,PTAP TSG101 blk,TRPML1 blocker,KCNH2 WT inh,TRPML1 agonist,Glioma ERSR ind,KCNH2 3.1 block
COc1ccc(N2CC(C(=O)Nc3nnc(SCC(=O)NCC4CCCO4)s3)CC2=O)cc1 (stereo not drawn),0%,72,-128*,0,-3%,-197*
Cc1cccc(Nc2nc(N)nc(CN3CCN(c4ccccc4F)CC3)n2)c1,-12%,8,25,2,-1%,-80*
CCOC(=O)C1(Cc2cccc(OC)c2)CCN(Cc2cccn2-c2nccs2)CC1,-13%,46,-83*,2,-2%,-101*
CN1CCCC(CN(C)C(=O)c2cnn(-c3nccc(-c4ccccc4C(F)(F)F)n3)c2C2CC2)C1 (stereo not drawn),/,/,/,/,-3%,/
Cc1ccccc1OCc1n(CC(=O)OC2CC(C)CCC2C(C)C)c2ccccc2[n+]1C (stereo not drawn),-5%,22,-82*!,-1,-13%,-10
Cc1cccc(-c2sc(Nc3ccccc3)n[n+]2-c2ccc(F)cc2)c1,-1%,4,-13,0,-4%,-92*
O=C(c1ccccc1-n1cccn1)N1CCOc2c(cc(-c3ncc(C(F)(F)F)cc3Cl)cc2OCC2CCCO2)C1 (stereo not drawn),/,/,/,/,-1%,/
CCOC(=O)c1c(C)[nH]c(C)c1S(=O)(=O)NC(C)Cc1ccco1 (stereo not drawn),-10%,3,5,0,-3%,-80*
COc1cccc(CN2CCN(Cc3cccc(Oc4ccccc4)c3)CC2)c1OC,-5%,1,6,0,-5%,3
CC(C)(C)n1ncc2c(=O)n(Cc3ccc(F)cc3F)cnc21,/,2,/,1,-2%,/
COc1ccccc1CCN1C(=S)NC(C)(C)CC1(C)O (stereo not drawn),-1%,8,0,2,2%,3
Cc1ncc2c(c1CNC(=O)c1ccc3c(c1)OCO3)CCN(C(=O)c1cn3ccccc3n1)C2,/,/,/,/,-5%,/
Cc1ccc2cc(C)c(SCC(=O)Nc3ccc(S(=O)(=O)N4CCCC4)cc3)nc2c1,-7%,1,-12,0,0%,-100*
CC1=NN(c2ccc(C(=O)OC(C)C)cc2)C(=O)/C1=C\C=C\c1ccco1,0%,3,-202*,-1,0%,-194*
COCCN1CCN(C(=O)c2cnn(-c3nccc(-c4ccco4)n3)c2C2CC2)CC1,/,/,/,/,-5%,/
Cc1ccc2oc(=O)cc(CN3CCN(C/C=C/c4ccccc4)CC3)c2c1,-2%,11,-7,1,-10%,-102*
COC(=O)c1[nH]c2ccc(Br)cc2c1NC(=O)C(C)N1CCN(C2CCCCC2)CC1 (stereo not drawn),-4%,0,-72*,-1,-12%,-70*
CC(=O)N/C(=C\c1cccc([N+](=O)[O-])c1)C(=O)NC1CCCCC1,0%,-15,-6,-2,3%,?
CCOC(=O)N1CCC(N2CCCC(C(=O)c3cccc(OC(C)C)c3)C2)CC1 (stereo not drawn),0%,-14,0,0,-4%,-80*
